Laboratory results reported in publication PMC5540273 (PLoS ONE, 2017).

Columns and labels:
Details in all cases: concentration: 1 μM,replicates: in singlicate; n = 1
[1] = test system: RPS6KA4(Kin.Dom.1-N-terminal)
[2] = test system: RPS6KA4(Kin.Dom.2-C-terminal)
[3] = test system: RPS6KA5(Kin.Dom.1-N-terminal)
[4] = test system: RPS6KA5(Kin.Dom.2-C-terminal)
[5] = test system: T1, RSK1(Kin.Dom.1-N-terminal)
T1 construct: gene RPS6KA1

[6] = test system: T2, RSK1(Kin.Dom.2-C-terminal)
T2 construct: gene RPS6KA1

[7] = test system: T3, RSK2(Kin.Dom.1-N-terminal)
T3 construct: gene RPS6KA3

[8] = test system: T4, RSK2(Kin.Dom.2-C-terminal)
T4 construct: gene RPS6KA3

[9] = test system: T5, RSK3(Kin.Dom.1-N-terminal)
T5 construct: gene RPS6KA2

[10] = test system: T6, RSK3(Kin.Dom.2-C-terminal)
T6 construct: gene RPS6KA2
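Also: KINOMEscan kinase panel screen.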

Structure (SMILES)	%Inh [1]	%Inh [2]	%Inh [3]	%Inh [4]	%Inh [5]	%Inh [6]	%Inh [7]	%Inh [8]	%Inh [9]	%Inh [10]
O=C(Nc1cccc(Oc2ccc3nccn3n2)c1)Nc1cccc(C(F)(F)F)c1	24%	0%	0%	0%	0%	9%	8%	25%	0%	0%
O=C(NCC1CC1)c1ccc(-c2cc(C(=O)NC3CC3)ccc2F)cc1 [GW810445]	7%	0%	0%	7%	0%	3%	0%	0%	0%	0%
CC(C)S(=O)(=O)N1CCN(Cc2ccc3c(c2)nc(NC(=O)c2ccsc2)n3C[C@H](O)c2ccccc2)CC1 [GW635815]	29%	0%	12%	0%	96.1%	0%	91.8%	6%	93.5%	24%
COc1cccc(CNC(=O)NC2CCN(c3ccnc(Nc4cc(OC)c(OC)c(OC)c4)n3)C2)c1 (stereo not shown) [GSK1379765]	1%	0%	0%	0%	17%	0%	7%	29%	22%	1%
Cn1ccc2ncnc(Oc3ccc(NC(=O)Nc4ccnc(C(F)(F)F)c4)c(Cl)c3)c21	0%	7%	3%	7%	0%	9%	0%	35%	0%	1%
C[C@@H]1CCN(C(=O)N2CCCC2)C[C@@H]1N(C)c1ncnc2[nH]ccc12	0%	2%	0%	0%	0%	14%	10%	0%	0%	22%
CN1CCN(CCNc2nc3cc(Oc4ccc(NC(=O)Nc5cc(C(F)(F)F)ccc5F)cc4)ccc3[nH]2)CC1.Cl.Cl [GW768504]	5%	0%	0%	1%	7%	28%	0%	0%	0%	8%
